15 compounds from PubChem BioAssay (NCI) can be followed below.

Structures are written as SMILES. The panel holds about 83,000 compounds, 20% with a hit somewhere; the sample as a whole holds those more often.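 Plates (96-well) were seeded with cells, treated with compound at one concentration, and incubated for 48 hours before percent growth was determined.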 A number with no mark means an inactive call. Activity calls are given as the source filed them. Rule for the calls: active = growth percent below 10; inactive = the rest.

This test concerns NCI-H23 lung. The test can be described thus: NCI-60 one-dose screen, 48 h (100 = growth as untreated, 0 = no growth, -100 = all killed). As to conditions: 10 µM unless noted.
As to `Nc1ccccc1-c1ccc(-c2ccc(Cl)cc2)c2c1[nH]c1ccccc12`, the growth is 77%.

As to `OC(CNC1CCCCC1)Cn1c2ccc(I)cc2c2cc(I)ccc21` (stereo not given), the growth is 76.6%.

As to `COc1cc(C(=O)NN=C2c3ccccc3-c3ccccc32)cc(OC)c1OC`, the growth was 62%.

For `C=C(C)CCC(C)N1CCC(N2CCC(C(=O)NCCc3ccccc3)CC2)CC1` (stereo not given), the growth was 62.4%.

Consider `C#CCn1cc(C=C2C(=O)N(C)C(=O)N(C)C2=O)c2cc(Cl)ccc21`, for which the growth is 110%.

Consider `O=C(Nc1ccc(C23CC4CC(CC(c5ccccc5)(C4)C2)C3)cc1)c1cccs1`, for which the growth is 71.4%.

Take `O=C(Cc1ccccc1)NC(c1ccc(Cl)cc1)c1c(O)ccc2ccccc12` (stereo not given): the growth is 4.5% (active).

Turning to `COc1ccc(CSc2nnc(SCC(=O)Nc3ccc(Cl)cc3)s2)cc1`, the growth is 80.5%.

On to `O=C(COc1cc(O)c2c(=O)cc(-c3ccccc3)oc2c1)Nc1ccccc1C(F)(F)F`, for which the growth was 46.1%.

As for `Cc1cc(OC(=O)c2ccc([N+](=O)[O-])cc2)nc2[nH]c(=O)sc12`, the growth was 103%.

`O=c1oc2ccc(F)cc2c(=O)n1-c1ccc(I)cc1F`: the growth is 2.97% (active).

For `O=Cc1c(OCc2cnnn2CC(=O)Nc2ccc(Br)cc2)ccc2ccccc12`, the growth was 86.4%.

As to `COc1ccc2[nH]c(O)c(N=NC(=O)c3oc4ccccc4c3C)c2c1`, the growth is 10.6%.

On to `Cc1cc(Nc2ccc(OCc3ccccc3)cc2)nc2cc(O)ccc12`, for which the growth was 55%.

As for `O=C(COc1cc(O)c2c(=O)cc(-c3ccccc3)oc2c1)Nc1ccccc1`, the growth was 83.7%.
